{
  "source": "ChEMBL document CHEMBL3433997",
  "about": "“St. Jude Leishmania screening dataset” (2016)",
  "note": "Where “and” joins values, the source holds several entries; their conditions need not be identical. Equal values may be shown once.",
  "data": [
    {"target": "Glucose transporter (Leishmania mexicana) (UniProt O61059)", "test": "ST_JUDE_LEISH: Cytotoxicity at 2uM final concentration against transgenic Leishmania Mexicana promastigotes LmGT2 that are glucose transport deficient and complemented with the L. Mexicana glucose transporter 2. Activity is measured by DNA content using SYBR green in vitro", "assay_type": "functional", "values": [
      {"smiles": "COCCNCc1cccc(-c2ccc(CN(C(=O)Nc3ccccc3)C3CCN(Cc4ccccc4)CC3)cc2)c1", "inhibition": "2.73%"},
      {"smiles": "Fc1ccc(N(c2nc(-c3cc(F)cc(C(F)(F)F)c3)cs2)C2CCNCC2)cc1", "inhibition": "-1.46%"},
      {"smiles": "CCCCC1(NC(=O)[C@H](CC(C)C)Nc2ccc(C#N)c3ccccc23)CCCCC1", "inhibition": "2.56%"},
      {"smiles": "COc1ccc(-c2ccccc2)cc1NC(=S)NC1CCC(CN2CCC(c3c[nH]c4ccccc34)CC2)CC1", "note": "(configuration not stated)", "inhibition": "0.72% and 3.03%"},
      {"smiles": "COC(=O)c1ccc(CC(C)NCC(O)c2cccc(C(F)(F)F)c2)c(Cl)c1", "note": "(configuration not stated)", "inhibition": "3.39%"},
      {"smiles": "COc1cc2nc(N(C)C3CCN(Cc4ccccc4)CC3)nc(N)c2cc1OC", "inhibition": "25%"},
      {"smiles": "COc1cccc(C(=O)C2CC2CN2CC=C(c3c[nH]c4ccc(OC)nc34)CC2)c1", "note": "(configuration not stated)", "inhibition": "1.94%"},
      {"smiles": "CC(C)/C(=C(/F)CN1C(=O)C(NC(=O)c2cc3ccccc3[nH]2)C(=O)N(c2ccccc2)c2ccccc21)c1ccccc1", "note": "(configuration not stated)", "inhibition": "-1.01%"},
      {"smiles": "O=C(Cc1cc(=O)oc2cc(O)ccc12)N1CCC(CN2CCC(c3c[nH]c4ccccc34)CC2)CC1", "inhibition": "5%"},
      {"smiles": "CC(=O)N(Cc1cccc(-c2cccc(CNCc3ccc4c(c3)OCO4)c2)c1)C1CCN(Cc2ccccc2)CC1", "inhibition": "7.83%"},
      {"smiles": "Cc1ccc(C[C@@H](C)NC[C@H](O)c2cccc(C(F)(F)F)c2)cc1", "inhibition": "2.92%"},
      {"smiles": "O=C(NC1CCC(CN2CCC(c3c[nH]c4ccccc34)CC2)CC1)c1cc(-c2ccccc2Cl)n(-c2cccc(Cl)c2)n1", "note": "(configuration not stated)", "inhibition": "1.71%"},
      {"smiles": "COC(=O)c1ccc(CC(C)NCC(O)c2cccc(OCc3ccccc3)c2)cc1", "note": "(configuration not stated)", "inhibition": "8.15%"},
      {"smiles": "CC(C)(C)c1cc(/C=C/C(=O)NC2CCC(CN3CCC(c4c[nH]c5ccccc45)CC3)CC2)cc(C(C)(C)C)c1O", "note": "(configuration not stated)", "inhibition": "-0.51% and 1.19%"},
      {"smiles": "Oc1ccc(Cl)cc1CN1CCC(CCOC(c2ccccc2)c2ccc(Cl)cc2)CC1", "note": "(configuration not stated)", "inhibition": "5.18%"},
      {"smiles": "CC[C@H]1CN2CCc3cc(OC)c(OC)cc3[C@@H]2C[C@@H]1C[C@H]1NCCc2c1cc(OC)c(O)c2I", "inhibition": "90%"},
      {"smiles": "CC[C@H]1CN2CC[C@H]1C[C@H]2[C@H](O)c1cc(Cl)nc2ccc(OC)cc12", "inhibition": "1.61%"},
      {"smiles": "COCCNCc1cccc(-c2ccc(CN(C(=O)NC3CCCCC3)C3CCN(Cc4ccccc4)CC3)cc2)c1", "inhibition": "2.09%"},
      {"smiles": "COCCNCc1cccc(-c2cccc(CN(C(=O)Nc3ccccc3)C3CCN(Cc4ccccc4)CC3)c2)c1", "inhibition": "1.33%"},
      {"smiles": "Cc1cc(N(C)C2CCN(C)CC2)nc(Nc2ccc(Br)cc2)n1", "inhibition": "1.93%"},
      {"smiles": "Cc1cc(NC(=O)[C@@H](Nc2ccc(C#N)c3ccccc23)C2CCCCC2)ccc1F", "inhibition": "-0.25%"},
      {"smiles": "COc1ccc(OC)c(CNCC(O)c2cc(C(F)(F)F)cc(C(F)(F)F)c2)c1", "note": "(configuration not stated)", "inhibition": "3.49%"},
      {"smiles": "O=C(Cc1c(-c2ccccc2)[nH]c2ccccc12)NC1CCC(CN2CCC(c3c[nH]c4ccccc34)CC2)CC1", "note": "(configuration not stated)", "inhibition": "2.03%"},
      {"smiles": "CN(c1cc(NC(=O)c2ccc(F)cc2)ccn1)C1CCN(Cc2cccc(F)c2)CC1", "inhibition": "3.83%"},
      {"smiles": "CN(C(=O)OCc1ccccc1)C1CCC(CCN2CCC3(CC2)C(=O)NCN3c2cccc(C(F)(F)F)c2)(c2ccccc2)CC1", "note": "(configuration not stated)", "inhibition": "2.55%"},
      {"smiles": "O=C(/C=C/c1ccc(Cl)c(Cl)c1)N1CCC(CN2CCC(c3c(Br)[nH]c4ccccc34)CC2)CC1", "inhibition": "0.55%"},
      {"smiles": "Cc1ccc(CC(C)NC[C@H](O)c2cccc(Cl)c2)cc1", "note": "(some centres not stated)", "inhibition": "1.47% and 1.06%"},
      {"smiles": "O=C(/C=C/c1ccc(Cl)c(Cl)c1)Nc1cccc(CN2CCC(c3c[nH]c4ccc(O)cc34)CC2)c1", "inhibition": "-0.7%"},
      {"smiles": "Cn1cc(CN2CCC(CCOC(c3ccccc3)c3ccccc3)CC2)cn1", "inhibition": "5.33%"},
      {"smiles": "CNC(=O)c1ccc2[nH]cc(C3CCN(CC4CCC(NC(=O)/C=C/c5ccccc5Cl)CC4)CC3)c2c1", "note": "(configuration not stated)", "inhibition": "8.45%"},
      {"smiles": "O=C(CC1CCCC1)N(CC1CCN(Cc2ccc(C(F)(F)F)cc2)CC1)c1ccc(N2CCOCC2)c(F)c1", "inhibition": "14%"},
      {"smiles": "Cc1ccc(CC(C)NCC(O)c2cccc(C(F)(F)F)c2)cc1F", "note": "(configuration not stated)", "inhibition": "5.67%"},
      {"smiles": "O=C(NC1CCC(CN2CCC(c3c[nH]c4ccccc34)CC2)CC1)c1[nH]c(=O)[nH]c(=O)c1F", "note": "(configuration not stated)", "inhibition": "-0.11%"},
      {"smiles": "CC[C@H]1CN2CC[C@@H]1C[C@H]2[C@H](O)c1cc(N2CCC(O)(c3ccc(Cl)cc3)CC2)nc2ccc(OC)cc12", "inhibition": "2.62%"},
      {"smiles": "O=C(/C=C/c1ccc(Cl)c(Cl)c1)N1CCC(CN2CCC(c3c[nH]c4ccc(NS(=O)(=O)c5cccs5)cc34)CC2)CC1", "inhibition": "5.21%"},
      {"smiles": "Cc1[nH]c2ccc(NS(C)(=O)=O)cc2c1C1CCN(CC2CCN(C(=O)/C=C/c3ccc(Cl)c(Cl)c3)CC2)CC1", "inhibition": "-0.21%"},
      {"smiles": "COc1nc(N)ncc1C(=O)NC1CN2CCC1CC2", "note": "(configuration not stated)", "inhibition": "7.08%"}
    ]}
  ]
}
